From ChEMBL document CHEMBL1961873, “Compounds: GSK PKIS; Assays: Nanosyn kinase panel” (2012)

These compounds were tested against T1, Testis-specific serine/threonine-protein kinase 2 (Homo sapiens) (UniProt Q96PF2). Settings: at 0.1 µM.
T1 sequence (whole entry): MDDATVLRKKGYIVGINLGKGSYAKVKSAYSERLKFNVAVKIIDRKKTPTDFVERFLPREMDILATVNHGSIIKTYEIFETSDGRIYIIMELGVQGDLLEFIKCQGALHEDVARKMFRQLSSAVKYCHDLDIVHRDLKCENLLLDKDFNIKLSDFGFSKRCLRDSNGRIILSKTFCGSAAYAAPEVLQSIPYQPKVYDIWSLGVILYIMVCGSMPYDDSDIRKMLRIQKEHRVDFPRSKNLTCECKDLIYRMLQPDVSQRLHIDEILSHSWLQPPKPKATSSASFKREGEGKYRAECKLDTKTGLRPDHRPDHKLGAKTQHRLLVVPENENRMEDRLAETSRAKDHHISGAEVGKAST
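Further: values are mean inhibition of TSSK2 activity from the GSK PKIS profiling panel.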

Structure (SMILES)	inhibition [%]
Clc1ccc(CNc2nccc(-c3cnn4ncccc34)n2)cc1	0.23
CN(c1ccc(NC(=O)Nc2c(Cl)cccc2Cl)cc1)c1ccnc(Nc2cccc(CS(C)(=O)=O)c2)n1	0.55
Cc1ccc(NC(=O)c2ccoc2)cc1-c1ccc(C(=O)NCC2CC2)cc1	0.85
FC(F)(F)c1cccc(Nc2nccc(-c3cnn4nc(-c5ccccc5)ccc34)n2)c1	1.62
CN(C)c1ccc2c(c1)/C(=C/Nc1ccc(S(N)(=O)=O)cc1)C(=O)N2	0.44
C/C(Nc1ccc(S(N)(=O)=O)cc1)=C1/C(=O)Nc2ccccc21	-0.65
COc1cc(N2CCN(C(C)C)CC2)ccc1Nc1nc(Nc2ccc(F)cc2C(=O)NC[C@@H](O)CO)c2cc[nH]c2n1	15.7
Nc1nccc(-c2c(-c3ccc(F)cc3)ncn2C2CCC(O)CC2)n1 (stereo unspecified)	-1.46
N#Cc1ccc(Oc2nccc(-c3c(-c4ccc(F)cc4)ncn3C3CCNCC3)n2)cc1	1.71
C[C@@H](Oc1cc(-n2cnc3ccc(OCC4CCN(C)CC4)cc32)sc1C(N)=O)c1ccccc1Cl	3.55
Fc1ccc(-c2c(-c3ccncc3)nc3n2CCS3)cc1	1.87
O=C(Nc1n[nH]c2cc(-c3cc(F)ccc3F)ccc12)C1CC1	1.22
CCS(=O)(=O)c1ccc(OC)c(Nc2ncc(-c3ccccc3Cl)o2)c1	1.6
O=C(Nc1n[nH]c2nc(-c3ccco3)ccc12)C1CC1	0.63
NS(=O)(=O)c1ccc(Nc2cc(-c3ccc(O)c(F)c3)n[nH]2)cc1	-3.53
O=C1Nc2ccccc2/C1=C/Nc1ccc(-n2cncn2)cc1	3.01
